{
  "source": "PubChem BioAssay (Tox21)",
  "note": "Where “and” joins values, the source holds several entries; their conditions need not be identical. Equal entries are not always repeated. Results filed as inconclusive are left out. Where a call stands in place of a potency, no number is given. The source holds several records for some structures; these can differ, active in one and inactive in another. Calls of active or inactive are those of the source. Calls come from the whole dose curve. Potency is the fitted concentration of half-maximal effect.",
  "data": [
    {"test": "p53 small molecule agonists, cell-based qHTS assay with rat liver microsomes: qHTS cell viability counter screen (AID 1963580); note: nearly all actives have a fitted effect of over 45% in size", "settings": "p53RE-bla HCT-116 + rat microsomes, ATP viability, 16 h; series mostly up to 66 µM", "excerpt": "National Center for Advancing Translational Sciences [NCATS]\nDivision of Preclinical Innovation [DPI]\nU.S. Environmental Protection Agency [EPA]\nNational Institutes of Environmental Health Sciences [NIEHS]\nNational Toxicology Program [NTP]\nU.S. Food and Drug Administration [FDA]\np53, a tumor suppressor protein, is activated following cellular insult, including DNA damage and other cellular stresses. The activation of p53 regulates cell fate by inducing DNA repair, cell cycle arrest, apoptosis, or cellular senescence. The activation of p53, therefore, is a good indicator of DNA damage and other cellular stresses. The CellSensor p53RE-bla HCT-116 cell line contains a stably integrated beta-lactamase reporter gene under control of the p53 response elements. The activation of the reporter gene under culture conditions can be detected by fluorescence intensity. This cell line was used to screen the Tox21 10K compound library in the condition of presence of rat liver microsomes and to identify agonists that activate the p53 signaling pathway after in vitro metabolic activation (Ooka et al., Archive of Toxicology 96:1975-1987, 2022). The cytotoxicity of the Tox21 compound library against the p53 RE-bla HCT-116 cell line was tested in parallel by measuring the intra cellular ATP content in the same wells.\nTox21 Assay Protocol Summary:\nThe p53RE-bla cells were dispensed at 4,000cells/3ul/well in 1536-well black-clear bottom plates. After the assay plates were incubated at 37 C, 5% CO2 incubator for 5 hours, 23 nL of compounds dissolved in DMSO, positive controls or DMSO only was transferred to the assay plate. Following compound addition, 3 uL of rat liver microsomes (Molecular Toxicology, Boone, NC) at final concentration of 0.5 mg/mL and 1uL of B-Nicotinamide adenine dinucleotide 2'-phosphate (NADPH) at final concentration of 0.5 mg/mL were transferred to the assay plate. The plates were incubated at 37 C for 16 hours. 1 uL of LiveBLAzer detection mixture was added to each well and the plates were incubated at room temperature in the dark for 2 h. Fluorescence intensity at 460 and 530 nm emission and 405 nm excitation were measured by an Envision plate reader. For cell viability readout that measures cytotoxicity, 4 ul/well of CellTiter-Glo reagent was added into the assay plates using a Flying Reagent Dispenser. After 30 min incubation at room temperature, the luminescence intensity in the plates was measured using a ViewLux plate reader.", "values": [
      {"smiles": "Nc1nc(N)nc(NC2CC2)n1", "Potency": "inactive"},
      {"smiles": "CCOCN(C(=O)CCl)c1c(C)cccc1CC", "Potency": "inactive"},
      {"smiles": "O=C(O)CF", "Potency": "inactive"},
      {"smiles": "C[C@]12CC[C@H]3[C@@H](CC=C4C[C@@H](O)CC[C@@]43C)[C@@H]1CC[C@@H]2O", "Potency": "inactive"},
      {"smiles": "O=C1C(Cl)=C(Cl)C(=O)c2ccccc21", "Potency": "inactive"},
      {"smiles": "COc1ccc2c(c1OC)C(=O)O[C@@H]2[C@H]1c2cc3c(cc2CCN1C)OCO3", "Potency": "inactive"},
      {"smiles": "CCCCCCCCCCCCCCCC[N+](C)(C)C", "Potency": "inactive"},
      {"smiles": "C=CCO", "Potency": "inactive"},
      {"smiles": "C[N+]1(C)CCCCC1", "Potency": "inactive"},
      {"smiles": "CCCBr", "Potency": "inactive"},
      {"smiles": "CC[N+]1(CC)CCC(OC(=O)C(O)(c2ccccc2)c2ccccc2)C1", "note": "(stereo not given)", "Potency": "inactive"},
      {"smiles": "CC(C)(c1ccccc1)c1cc(-n2nc3ccccc3n2)c(O)c(C(C)(C)c2ccccc2)c1", "Potency": "inactive"},
      {"smiles": "Cn1cc(-c2ccccc2)c(=O)c(-c2cccc(C(F)(F)F)c2)c1", "Potency": "inactive"},
      {"smiles": "Clc1nc(Cl)nc(Cl)n1", "Potency": "inactive"},
      {"smiles": "Cc1cc(Cl)ccc1OCC(=O)O", "Potency": "inactive"},
      {"smiles": "CCN", "Potency": "inactive"},
      {"smiles": "O=NN1CCCC1", "Potency": "inactive"},
      {"smiles": "OC(O)C(Cl)(Cl)Cl", "Potency": "inactive"},
      {"smiles": "C[C@]12CCC(=O)C(O)=C1CC[C@@H]1[C@@H]2CC[C@]2(C)C(=O)CC[C@@H]12", "Potency": "inactive"},
      {"smiles": "CCC1(c2ccc(N)cc2)CCC(=O)NC1=O", "note": "(stereo not given)", "Potency": "inactive"},
      {"smiles": "CCN(CC)C(=O)/C(Cl)=C(\\C)OP(=O)(OC)OC", "Potency": "inactive"},
      {"smiles": "C[C@]12CCC(=O)C[C@@H]1CC[C@@H]1[C@@H]2CC[C@]2(C)[C@@H](O)CC[C@@H]12", "Potency": "inactive"},
      {"smiles": "O=[N+]([O-])c1cc([As](=O)(O)O)ccc1O", "Potency": "inactive"},
      {"smiles": "CCCCOC(=O)c1ccccc1C(=O)O", "Potency": "inactive"},
      {"smiles": "CCC(C)(C)c1ccc(O)c(C(C)(C)CC)c1", "Potency": "inactive and 25.7 µM (active)"},
      {"smiles": "C1CS1", "Potency": "inactive"},
      {"smiles": "COc1ccc(N)cc1N", "Potency": "inactive"},
      {"smiles": "CCOP(=S)(OCC)SCCSCC", "Potency": "inactive"},
      {"smiles": "O=[N+]([O-])c1ccc(Cl)cc1", "Potency": "inactive"},
      {"smiles": "CC(C)(Cl)Cl", "Potency": "inactive"},
      {"smiles": "O=S(=O)(Cl)Cl", "Potency": "inactive"},
      {"smiles": "Brc1c(Br)c(Br)c(Oc2c(Br)c(Br)c(Br)c(Br)c2Br)c(Br)c1Br", "activity change, negative = cytotoxicity": "4.17% [at 13.5 µM] (inactive)"},
      {"smiles": "C=CC#N", "Potency": "inactive"},
      {"smiles": "O=S(=O)(O)C(F)(F)C(F)(F)C(F)(F)C(F)(F)C(F)(F)C(F)(F)F", "Potency": "inactive"},
      {"smiles": "O=P(Cl)(Cl)Cl", "Potency": "inactive"},
      {"smiles": "O=C(O)CC[N+](=O)[O-]", "Potency": "inactive"},
      {"smiles": "CN1C(=O)CCS(=O)(=O)C1c1ccc(Cl)cc1", "note": "(stereo not given)", "Potency": "inactive"},
      {"smiles": "O=C(Nc1ccc(Br)cc1)c1cc(Br)cc(Br)c1O", "Potency": "inactive"},
      {"smiles": "C=CCOCC1CO1", "note": "(stereo not given)", "Potency": "inactive"},
      {"smiles": "COc1ccc(C=O)cc1OC", "Potency": "inactive"}
    ]}
  ]
}
